Screening results from PubChem BioAssay.
Giardia killer: kills Giardia lamblia; activity change, % at 7.66 µM, hits read low; hit rate 0.15% among 340,000; AID 540267; Giardia lamblia trophozoite viability; in the data active = activity change below about -80%; inconclusive = between about -30% and that limit;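 also: parasites exposed to compound for two days anaerobically before the ATP read; % is scaled to controls: 0 for no effect and ±100 for the full control effect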
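Giardia trophozoites, 100 cells per well, were exposed to compounds for 48 hrs at 37 deg C under anaerobic conditions; viability was then read as ATP content by bioluminescence after 15-30 min at room temperature.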
Nrf2 inh: blocks Nrf2 signaling. A549 ARE-Fluc reporter, luciferase luminescence, 18-24 h. Potency, µM (top dose mostly 46 µM), without a hit: top-dose activity change, negative = inhibition, hits mostly inhibitors. hit rate 2.1% among 360,000; also: potency is read from the fitted curve at half-maximal effect; % is scaled to controls: 0 for no effect and ±100 for the full control effect; nearly all actives have a fitted effect of over 60% in size
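Reporter: ARE-Fluc in A549. Exposure: 18-24 h, 37 °C, 5% CO2, 5% FBS OPTI-MEM. Readouts: fluorescent cytotoxicity (CellTiter-Fluor), then luminescent Nrf2 signal after BugLite.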
Nrf2 activator: Nrf2 pathway activation; AREc32 ARE-luciferase reporter (MCF7-derived line), luminescence, 24 h; Potency, µM (highest dose often 46.1 µM), for the others: at the top dose activation, usual class: activators; hit rate 0.31% among 410,000; AID 624171; also: potency is read from the fitted curve at half-maximal effect; % of control where 0% means no effect; nearly all actives have a fitted effect of over 65% in size
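AREc32_Fluc, 1000 cells/well, OPTI-MEM + 5% FBS, o/n 37 deg C 5% CO2; 23 nL cpd by pin tool, 24 hr; Steady-Glo 30 min RT, luminescence.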
A549 viability: A549 cytotoxicity, counter-screen for Nrf2 inhibitors; A549 ARE-Fluc cells, CellTiter-Fluor viability, 18-24 h; Potency, µM (doses to about 46 µM), for inactives: at the top dose activity change, negative = cytotoxicity, hits mostly inhibitors; hit rate 0.16% among 390,000; also: potency is read from the fitted curve at half-maximal effect; % is scaled to controls: 0 for no effect and ±100 for the full control effect
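A549 ARE_Fluc cells in 5% FBS OPTI-MEM were exposed to compounds in concentration-response for 18-24 h at 37 deg C. Viability was read by CellTiter-Fluor fluorescence (Ex 405/Em 525) after 30 min, before the luciferase read.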
mIDH1 inhibitor: human IDH1 R132H inhibition; O75874; hit rate 0.093% among 390,000; Potency, µM (series often up to 76.6 µM), without a hit: at the top dose activity change, negative = inhibition, usual class: inhibitors; IDH1-R132H enzyme, NADPH consumption, diaphorase/resazurin fluorescence; also: potency is read from the fitted curve at half-maximal effect; % is scaled to controls: 0 for no effect and ±100 for the full control effect; nearly all actives have a fitted effect of over 65% in size
Target sequence (O75874 whole entry R132H, stated change not applied): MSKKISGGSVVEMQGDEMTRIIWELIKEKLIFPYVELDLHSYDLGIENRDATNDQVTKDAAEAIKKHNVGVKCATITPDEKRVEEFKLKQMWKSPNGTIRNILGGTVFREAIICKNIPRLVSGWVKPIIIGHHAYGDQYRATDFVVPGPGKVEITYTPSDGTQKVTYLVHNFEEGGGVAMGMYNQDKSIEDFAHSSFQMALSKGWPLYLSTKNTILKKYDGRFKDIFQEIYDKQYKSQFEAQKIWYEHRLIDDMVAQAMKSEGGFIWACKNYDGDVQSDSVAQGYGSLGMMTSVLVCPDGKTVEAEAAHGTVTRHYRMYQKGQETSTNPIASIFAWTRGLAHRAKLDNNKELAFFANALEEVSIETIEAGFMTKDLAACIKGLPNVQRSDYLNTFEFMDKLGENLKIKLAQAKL
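IDH1-R132H (0.5 ug/mL dispensed) in pH 7.5 Tris buffer was preincubated 30 min with compound, then given a substrate mix of 0.016 mM NADPH and 2 mM alpha-KG for 80 min at room temperature; remaining NADPH was read by diaphorase/resazurin fluorescence.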
Anesthetic bind: binds horse apoferritin like a general anesthetic; P02791; apoferritin/1-aminoanthracene competitive binding, fluorescence; Potency, µM (top dose mostly 77.5 µM), for inactives: top-dose activity change, negative = displacement, most hits filed as inhibitors; hit rate 0.074% among 350,000; AID 485281; also: potency is read from the fitted curve at half-maximal effect; % is scaled to controls: 0 for no effect and ±100 for the full control effect; nearly all actives have a fitted effect of over 20% in size
Target sequence (P02791 2-175 limits assumed): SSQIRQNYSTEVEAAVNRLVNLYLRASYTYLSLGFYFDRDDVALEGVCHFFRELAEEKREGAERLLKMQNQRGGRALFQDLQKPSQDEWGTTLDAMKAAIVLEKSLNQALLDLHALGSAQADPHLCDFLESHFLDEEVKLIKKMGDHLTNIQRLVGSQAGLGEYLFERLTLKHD
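Horse-spleen apoferritin (10 uM) in 50% saturated 1-aminoanthracene in PBS was incubated 10 min at room temperature with compound. Fluorescence (ex 380, em 535 nm) was normalized to free and bound 1-AMA, with concentration-response fitted by a four-parameter Hill equation.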
Starred values were filed as active, the others as inactive; ? = inconclusive; nt = not tested or not shown; [ ] = another dose, or the depositor's remark. Shown are actives, neighbours in structure and some others; about 2.3% of the full set was active somewhere. Unless noted, calls follow the shape of the dose curve; as a rule, active = well fitted curve in the direction sought with a large enough effect; inconclusive = small, poorly fitted or top-dose-only effect, or another doubt; inactive = no such curve, though single readings can be large; an effect the other way counts as inactive or inconclusive.

SMILES	Giardia killer	Nrf2 inh	Nrf2 activator	A549 viability	mIDH1 inhibitor	Anesthetic bind
CC(=O)NC1C(=O)N(CCN2CCOCC2)c2ccc(Br)cc21 (stereo unspecified)	-18	1%	0%	-4%	?	2%
CCCCCCCCN1C(=O)[C@H](CC(=O)NCc2cccs2)C[C@@]2(C(=O)OC)CCCCC=C12	nt	nt	0%	nt	nt	nt
COc1ccc(Cn2nnnc2CN(Cc2cc3ccc(C)cc3[nH]c2=O)C2CCCC2)cc1	-4	21µM*	1%	?	1%	3%
COc1cc(NS(=O)(=O)c2ccc([N+](=O)[O-])cc2)c2ncccc2c1	nt	?	nt	-19%	nt	-20%
CC1CCc2c(cc(-c3ccccc3)n2-c2ccc(C(=O)NC(C)C)cc2)C1 (stereo unspecified)	nt	?	2.8µM*	?	3%	29%
O=C(COc1cccnc1[N+](=O)[O-])Nc1c(Cl)cccc1Cl	?	-29%	1%	3%	3%	nt
CCOc1ccc2[nH]cc(C(=O)NCc3ccccc3)c(=O)c2c1	32	13µM*	0%	-12%	0%	-16%
Cn1c(/C(C#N)=C(\O)c2cc(Cl)sc2Cl)nc2ccccc21	1	2%	1.4µM*	3%	2%	-4%
CCC(=O)N1CCC1(C)C(=O)Nc1ccc2c(c1)CCN2C(C)=O (stereo unspecified)	nt	nt	0%	nt	nt	nt
Nc1nc(NCCc2ccccc2)c2[nH]cnc2n1	16	?	nt	11%	nt	nt
COc1ccccc1CNC(=O)C(Cc1ccccc1)NS(=O)(=O)c1ccc2c(c1)CCN2C(C)=O (stereo unspecified)	nt	9%	1%	-2%	-8%	-8%
COc1ccc(-c2nc(-c3ccccc3)c(-c3ccc(O)cc3)[nH]2)cc1	nt	?	-3%	-9%	32%	0%
Cc1ccc(C)c(N2CCN(C(=O)COc3cc(=O)n(C)c4ccccc34)CC2)c1	10	?	2%	nt	20%	-20%
O=C(NCCc1nc2ccccc2n1CCOc1ccc(Cl)cc1)C1CCCCC1	-7	?	nt	?	nt	132%
FC1(F)Oc2ccc(-c3ccc4ncnc(NCc5cccs5)c4c3)cc2O1	nt	13µM*	nt	-13%	nt	nt
COc1ccc(OC)c(NC(=O)CSc2nc3n[nH]c(C)c3c(=N)n2-c2cccc(Cl)c2C)c1	3	16µM*	5%	?	-12%	-14%
O=C1C=CC(=C(c2ccc(O)cc2)c2ccc(O)cc2)C=C1	-12	13µM*	-3%	23µM*	6%	-10%
COc1ccc(NC(=O)/C(Cl)=C(/Cl)S(=O)Cc2ccc(Cl)cc2)cn1 (stereo unspecified)	-4	?	-3%[9.22 µM]	21µM*	5%	-6%
CSCC[C@H](NC(=O)[C@H](CC(C)C)NC(=O)CCNC(=O)[C@@H](NC(=O)[C@H](Cc1ccccc1)NC(=O)[C@H](CO)NC(=O)[C@@H](N)CC(=O)O)C(C)C)C(N)=O	nt	nt	nt	nt	nt	-6%
COc1ccc(-c2cc(N)n(S(=O)(=O)c3ccc(F)cc3)n2)cc1OC	-11	16µM*	0%	-5%	8%	-8%
Cc1ccccc1NC(=O)CSc1nc(-c2cccs2)nc2cc(=O)[nH]n12	nt	9%	16%	1%	-7%	-6%
Cc1csc2c(N3CCN(C(=O)Nc4ccc(Cl)c(Cl)c4)CC3)ncnc12	-17	21µM*	3%	-16%	6%	-15%
CC(=O)N1c2ccc(S(=O)(=O)Nc3ccc(C)c(C)c3)cc2CC1C (stereo unspecified)	nt	10µM*	nt	?	nt	nt
COc1ccc(C2=NS(=O)(=O)N(C)C(C(=O)NCc3ccccc3)=C2)cc1OC	-28	-12%	0%	-19%	-10%	-10%
COc1ccc(C2=Nn3c(nnc3-c3ccccc3Cl)SC2)cc1OC1CCOC1 (stereo unspecified)	-18	6%	0%	1%	nt	nt
SMILES	Giardia killer	Nrf2 inh	Nrf2 activator	A549 viability	mIDH1 inhibitor	Anesthetic bind
COc1ccc(OCc2nnc3n2N=C(c2ccc(Br)cc2)CS3)cc1	-10	-8%	0%	3%	4%	14µM*
Cc1ccnc(N2C3CCC2CC(O)(c2ccccc2)C3)n1 (stereo unspecified)	12	6%	0%	-5%	0%	-6%
O=S(=O)(Nc1cccc(-c2cn3cccnc3n2)c1)c1ccc(F)cc1	4	16µM*	6%	-28%	-1%	-6%
COc1cc(-c2ccc3ncnc(N(C)Cc4csc(C)n4)c3c2)cc(OC)c1OC	nt	-23%	nt	1%	nt	nt
O=C(COc1ccc(F)cc1)NCC(c1ccc(Cl)cc1)N1CCCCC1 (stereo unspecified)	nt	11%	6%	0%	0%	65%
Cc1c(P(=S)(c2ccccc2)c2ccccc2)c2ccccc2n1CCCc1ccccc1	nt	5%	nt	4%	nt	nt
C(=N\n1c2ccccc2c2ccccc21)/c1ccccc1	11	-4%	22%	14%	3%	-1%
CCCCN1C=CC(=C2C(=O)c3ccccc3C2=O)C=C1	-95*	?	-3%	-16%	-1%	-9%
COCc1[nH]nc2c1C(c1ccc(OC)c(OC)c1)C(C#N)=C(N)O2 (stereo unspecified)	-25	-21%	0%	-1%	-8%	-9%
O=C(C1CCC(Cn2c(=S)[nH]c3ccccc3c2=O)CC1)N1CCN(c2ccccn2)CC1 (stereo unspecified)	-1	18µM*	0%	?	9%	-10%
O=C(Nc1ncc([N+](=O)[O-])s1)c1cccc([N+](=O)[O-])c1	-93*	?	-1%	-13%	40%	-10%
O=S(=O)(c1cccnc1)N1CCN(c2nc(-c3cccs3)nc3ccccc23)CC1	-6	?	nt	-17%	nt	nt
COc1ccc(C2=Nn3c(nnc3-c3ccccc3Cl)SC2)cc1OC1CCCC1	-3	16µM*	-1%	-17%	nt	nt
COc1cc(NS(=O)(=O)c2c(C)nc3sc(C)c(C)n3c2=O)cc(OC)c1	nt	22%	0%	3%	9%	-4%
CCOC(=O)C(=Cc1cc(=O)c(OC)co1)C(=O)OCC	-25	9.2µM*	-3%	15µM*	8%	-4%
CCc1ccc(S(=O)(=O)Nc2ccc3c(c2)sc(=O)n3C)cc1	nt	nt	7%	3%	4%	-3%
CC(=O)Nc1ccc(Nc2nc(C)c([N+](=O)[O-])c(Nc3ccccc3)n2)cc1	-10	16µM*	3%	?	-12%	?
